An excerpt weighted towards active compounds, which were near 19% of everything screened.
HT1080 IDH1KD tx: qHTS for induction of synthetic lethality in tumor cells producing 2HG: qHTS for the HT-1080-IDH1KD cell line. HT-1080 IDH1 knockdown viability, ATP luminescence, 48 h. Potency, µM (highest dose often 46.1 µM), for the others: at the top dose activity, negative = toxicity, most hits filed as cytotoxic. 2% of 360,000 active;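 further: potency means the concentration at half of the fitted maximal effect; 0% = DMSO wells and -100% = cell-free medium wells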
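After a 2 h attachment period, IDH1KD HT-1080 cells took pin-transferred compound for 48 h at 37 °C; ATP-based luminescence after 10 min room-temperature reagent incubation reported viability.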
HT1080NT lethal: qHTS for induction of synthetic lethality in tumor cells producing 2HG: qHTS for the HT-1080-NT fibrosarcoma cell line; AID 686970, 2013; Potency, µM (titrated, usually from 46.1 µM), without a hit: at the top dose activity, negative = less viability, actives largely listed as cytotoxic; 1.6% of 360,000 active; HT-1080-NT fibrosarcoma viability, CellTiter-Glo ATP luminescence, 48 h;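 further: NT is the 2HG producing partner of a matched IDH1 knockdown line; potency means the concentration at half of the fitted maximal effect; 0% = DMSO-treated cells and -100% = media-only wells without cells; nearly all actives have a fitted effect of over 55% in size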
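HT-1080-NT fibrosarcoma cells (2HG-overproducing), 750 cells/well in RPMI with 5% FBS, dosed after 2 h and incubated 48 h at 37C. CellTiter-Glo luminescence normalized to DMSO and no-cell wells; concentration-response curves fitted and classed.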
TDP1 cell noCPT: qHTS for Inhibitors of human tyrosyl-DNA phosphodiesterase 1 (TDP1): qHTS in cells in absence of CPT; DT40 Tdp1-/- hTDP1 cells, no CPT, ATP luminescence, 48 h; Potency, µM (series often up to 46.2 µM), for inactives: at the top dose activity change, negative = growth inhibition, actives largely listed as inhibitors; 15% of 420,000 active; AID 686978, 2013; further: potency means the concentration at half of the fitted maximal effect; nearly all actives have a fitted effect of over 55% in size
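Chicken DT40 Tdp1-/- cells stably complemented with human TDP1 were seeded at 400 cells/well with DMSO in place of 20 nM camptothecin. After compound pinning, cells grew at least 48 hr at 37 °C; viability read by CellTiter-Glo luminescence.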
DT40 TDP1 CPT: qHTS for Inhibitors of human tyrosyl-DNA phosphodiesterase 1 (TDP1): qHTS in cells in presence of CPT; chicken DT40 Tdp1-/-;hTDP1 cells + 20 nM CPT, ATP luminescence, 48 h; Potency, µM (highest dose often 46.2 µM), inactives show at the highest dose activity change, negative = growth inhibition, most hits filed as inhibitors; AID 686979, 2013; 12% of 420,000 active; further: potency means the concentration at half of the fitted maximal effect; nearly all actives have a fitted effect of over 55% in size
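Chicken DT40 Tdp1-/- cells complemented with human TDP1, 400 cells/well, exposed to compounds plus 20 nM camptothecin for at least 48 h at 37 C; viability read as ATP content by CellTiter-Glo luminescence.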
IL-1B inflam inh: qHTS for Inhibitors of Inflammasome Signaling: IL-1-beta AlphaLISA Primary Screen | THP-1 LPS/ATP IL-1B secretion, AlphaLISA, 16 h; active compounds read low | activity change, % at 57.5 µM | 4.7% of 360,000 active; in the data active means activity change below about -50%; inconclusive means mostly about -30% to -49%
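Secreted IL-1B measured by AlphaLISA bead assay after 16 h compound exposure of THP-1 cells; compounds (final up to 57.5 uM) added 1 h before LPS (250 ng/mL) and ATP (1.25 mM) stimulation; lower signal means less secretion.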
Starred values were filed as active, the others as inactive; ? = inconclusive; / = no result shown. Unless noted, the call rests on the fitted dose curve; in most records, active means well fitted curve in the direction sought with a large enough effect; inconclusive means small, poorly fitted or top-dose-only effect, or another doubt; inactive means no such curve, though single readings can be large; an effect the other way counts as inactive or inconclusive. Unless noted, on the % scale 0 is the no-effect control and ±100 the full control effect.

SMILES | HT1080 IDH1KD tx | HT1080NT lethal | TDP1 cell noCPT | DT40 TDP1 CPT | IL-1B inflam inh
O=C1c2ccccc2C(=O)C1c1cc2ccccc2cn1 | / | / | 7.08µM* | 1.78µM* | /
Cc1ccccc1C(=O)N1CCc2c([nH]c3ccccc23)C1C(F)(F)F (stereo not drawn) | ? | ? | ? | ? | -54.7*
Cc1cccc(-n2c(SCC(=O)N3CC(=O)Nc4ccccc43)nc3ccccc3c2=O)c1C | ? | -30.0% | 18.4µM* | ? | -62.4*
COC(=O)[C@]1(C)N[C@H](c2ccc(-c3ccc(Cl)c(Cl)c3)c(OC)c2)[C@@H]2C(=O)N(C)C(=O)[C@@H]21 | ? | ? | 7.31µM* | 9.2µM* | -12.5
CCCn1c(=N)n(CCOc2ccc(OC)cc2)c2ccccc21 | ? | ? | 18.4µM* | 16.4µM* | -58.2*
COc1cccc(NS(=O)(=O)c2ccc3c(c2)C2C=CCC2C(c2ccc(C(=O)O)cc2)N3)c1 (stereo not drawn) | 4.9% | 6.2% | -11.0% | -9.0% | 13.0
CCOc1cc(/C=N/NC(=S)Nc2ccccc2C(F)(F)F)ccc1OCC(=O)N1CCOCC1 | -2.2% | -0.9% | 8.2µM* | 5.8µM* | -17.1
Cc1cccc(-n2nnnc2SCn2nnc3ccccc3c2=O)c1 | -5.3% | 6.3% | ? | ? | 9.0
CCc1ccc2oc(C(=O)Nc3ccccc3C(=O)OC)cc(=O)c2c1 | / | / | ? | -12.2% | /
COc1ccccc1/C=C/C(=O)c1c2c(c(C)[nH]c1=O)CCCC2 | ? | 4.47µM* | ? | ? | -100.7*
COc1ccc(Br)cc1CNC(C)c1ccccc1 (stereo not drawn) | -21.0% | -13.8% | 29.1µM* | ? | ?
CCOC(=O)C(=CNc1ccc(C#N)cc1)C(=O)OCC | 6.8% | 9.6% | 4.3% | 7.3% | -12.8
COC(=O)/C(=C\Nc1ccc(Cl)cc1Cl)NC(=O)c1ccc(OC)cc1 | 1.64µM* | 3.26µM* | 4.11µM* | 3.66µM* | -7.5
COc1ccc(-c2cc(C(=O)N(C)CCc3ccc(OC)c(OC)c3)c3ccccc3n2)cc1 | -6.1% | -9.3% | 23.1µM* | 14.6µM* | -4.8
CN(C(=O)c1ccccc1)c1ccccc1C(=O)NCCc1ccccc1 | 0.6% | 0.8% | ? | ? | 6.6
CC1CCCCN1CC(O)COCc1ccc(Cl)cc1 (stereo not drawn) | 12.8% | 3.0% | -0.9% | -0.4% | -15.2
CCOC(=O)c1noc2nc(C)n(CC(=O)Nc3cccc(OC)c3)c(=O)c12 | / | / | 3.8% | 1.6% | /
COc1ccc(NS(=O)(=O)c2cccc(C(=O)N3CCN(C/C=C/c4ccccc4)CC3)c2)cc1 | -17.3% | -6.7% | 16.4µM* | 23.1µM* | -3.0
C[C@H]1CN([C@@H](C)CO)C(=O)c2cccc(NC(=O)Nc3ccc(C(F)(F)F)cc3)c2O[C@@H]1CN(C)C(=O)Nc1ccc(F)cc1 | ? | ? | 5.8µM* | 5.17µM* | 0.8
CCCCCCc1cc2cc(C(=O)NC)c(=N)oc2cc1O | 23.4% | 4.0% | 20.6µM* | ? | -2.3
CCN(CC)CCNC(=O)c1nn(C)c2c1CS(=O)(=O)c1ccccc1-2 | / | / | -9.6% | 7.5% | /
Cc1cccc(N=Nc2c(C)nn(-c3ccccc3)c2N)c1C | -11.4% | -11.4% | ? | ? | 0.0

Screens (PubChem BioAssay)
